The assay deals with VDR:RXRa (NR concentration 270 nM, RXRa partner concentration 90 nM). The assay can be described thus: PBM binding z-score (relative to random genomic background probes); higher = stronger binding; sequences stand for … in GC…GCGATTGACAGCGTAGAATGAAGG
On the procedure: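 Protein-binding microarray (Agilent 4x180K custom design, double-stranded 60-nt probes: 5' GC cap, 34-nt variable region, 24-nt constant primer region; full probe sequence given). Purified or IVT nuclear receptor:RXRα heterodimers (3:1 NR:RXRα, mostly 270:90 nM) or homodimers were incubated for 1 h in PBS with 2% milk and no ligand, then detected with Alexa488 antibodies. Fluorescence from o1-orientation probes (~5 replicates averaged) was converted to z-scores against 500 random hg19 background probes. Variable regions are seed direct-repeat (DR0–DR5) sites, all their single-nucleotide variants and half-site ablations.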
For the sequence ATCTCTAGGAAAAGTTCAGTGAAAGATCGATAGA, the PBM binding z-score turned out to be 1.2.

Take ACTAGCAGGCCAAGGGTCACTCGAGATTAGTCCG: the PBM binding z-score was determined as 2.56.

In turn, GCTTACGGGTCAAAGGTTTTAGCATGAATAGAAT yielded a PBM binding z-score of 4.08.

Consider TCTCGGAGGACACGAAAGTCAGAGCTTTCCAGAG, for which the PBM binding z-score is -0.402.

Sequence CGACCTAGGTCATTGACAGGACAGTGAATAGTAA registered a PBM binding z-score of 2.97.

For CCTACTGGGCCATTCTGAGGTCATTGATCATATG, the PBM binding z-score turned out to be 3.7.

Sequence TCTTGTAGATCAAAGGTTAAGAATGCCGAAGCCT had a PBM binding z-score of 1.7.

ACTTACGGGTCAACGAGGATATAGCACGCGTATA: the PBM binding z-score was 6.51.

The sequence CCTACTGGGCCACGAAAGGTCGTTGATTCAGTGA gave a PBM binding z-score of 1.74.

Take ACTTACTGGTCAACGAGGTTATAGCACGCGTATA: the PBM binding z-score worked out at 5.15.

TCAGACAGGTGAAGGTAAATCAGGTACGCAGTCG yielded a PBM binding z-score of 1.2.

With CCGAGTAGGTTATGGGGCATTCACGCAACGGTGA, the PBM binding z-score is -0.0125.

Consider AATACAGGGTCACTAGTCCAGAGTAGGTACGAAT, for which the PBM binding z-score was found to be 4.05.

In turn, CCTTCCGGGTCACGAGGTTATAGCACGACGAGCG gave a PBM binding z-score of 5.39.

AGACCAAGGTGATCGTGAGGTCGTTGATACTAAC showed a PBM binding z-score of 3.12.

TCATATAGGTAAAAGTTGAAAGTCGGTGTGGTAA showed a PBM binding z-score of 1.21.

As for ACAGACAGCTGAGTGAAGGTAACTCAGCTGGACG, the PBM binding z-score is -0.322.

CCGCGGAGGACAACAGGAGGTCAGAGCTGCCAGA registered a PBM binding z-score of 1.8.

The sequence CCGACTGGGGCAAGGTTACCATTACGCACAGCCA showed a PBM binding z-score of 0.00135.

As to TTTATTAGTTGATTAGGGCAACCGAAACAGCGGA, the PBM binding z-score amounted to 0.643.

As for CCTACTGGGCCAGTCAGAGGTCATTGATCATATG, the PBM binding z-score came to 3.67.

As for CCTGCTAGGTCAATGCTCAGCTAAAGCAGCTCGC, the PBM binding z-score came to 0.598.

Consider TTACCAAGGTGAAGGTCGTTTATCCCTCTGTAGA, for which the PBM binding z-score was found to be 1.66.

In the case of TCTTGTACATCAATAGAGGTTAAGAAAGTGCGCT, the PBM binding z-score worked out at 2.07.

With CCGGCTGGGGCAGAAAGGTTACCATACCATCCGG, the PBM binding z-score is 0.63.

Sequence ATCTCTAGGTACCAAGTTCAGTGAAAGAGAGGAC returned a PBM binding z-score of 1.64.

The sequence GCATATAGGTAATCCAAGGTGAAAGTCCGATTGT registered a PBM binding z-score of 0.373.

Sequence TCAATGAGGTTATAAGATCAGGGAACGTTGCAAA displayed a PBM binding z-score of 1.22.

GCTGCTAGGTCAACTGATGGTCTGCTAAAGCTCG displayed a PBM binding z-score of 1.29.

For the sequence TGAATGAGGTTGAAGATCAGGGAACGTGGCGTCG, the PBM binding z-score is -0.171.

ATCTCTAGGTAAAGATTGTTCAGTGAATGCAAAT showed a PBM binding z-score of 0.327.

For CAAACTATGTCACGAAAGGTCAAAGTCGAATGAC, the PBM binding z-score turned out to be 5.07.

For CGTACTGGGCCAAGGTCATTGATCAGTCAAAGCA, the PBM binding z-score was determined as 3.3.

Regarding CATACAGGGTCAGCTAGGCAAGAGTAGGGACGGC, the PBM binding z-score was found to be 2.53.

CCAGGCAGGTGAGAAGGTAACTCAGCCTCGATTA yielded a PBM binding z-score of -0.539.

In the case of CTCGAAAGGTCGGTTGAGGTGAGTATGCGGATAA, the PBM binding z-score was determined as 2.15.

ATATGAAGGTTAGCTGGGGTCATTCAGACTAGGC gave a PBM binding z-score of 6.61.

Turning to TCTAGTTGGTCACTGAGGTCACACACGACGGGTA, the PBM binding z-score came to 6.51.

Consider CCTGCTAGGTCAATGGTCAGCTTAAGCAGCTCGC, for which the PBM binding z-score was found to be 1.03.

For the sequence CCTTACGGGTCATGGTTATAGCACGGGTGGTACG, the PBM binding z-score came out at 3.23.

The record behind these values is the supplement of paper PMC6555819.
